Test results taken from paper PMC6212790, “How bacterial xenogeneic silencer rok distinguishes foreign from self DNA in its resident genome”.
Whole data set: some 33,000 sequences, median “e-score” near -0.038, cut for the highest 2% near 0.33. The full list was thinned out, with the highest values kept by preference.

target: T1, GST-Rok-C97-191 (Bacillus subtilis subsp. subtilis str. …, UniProt O34857 97-191); experiment: protein binding microarray; Rok is a gene silencer of Bacillus subtilis; high values mean tight binding; conditions: protein: recombinant; tags: GST (pTH5325, pDEST15-Magic modified); dsDNA, one strand shown
T1 sequence: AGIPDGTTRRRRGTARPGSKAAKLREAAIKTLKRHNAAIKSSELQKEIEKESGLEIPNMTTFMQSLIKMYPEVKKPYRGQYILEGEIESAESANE
Method in brief: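 Each has a 25-mer constant primer and a 35-mer variable part from a de Bruijn sequence of order 10, covering every non-palindromic 8-mer at least 32 times (palindromic 16). Preference for each 8-mer is given as a rank-based, unitless enrichment score (E-score). Its range runs from 0.5 (most favored) to −0.5 (most disfavored).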

Row | Sequence | binding signal
1 | CTACCTAC | 0.376 E-score
2 | CGTGTTAC | 0.0253 E-score
3 | AGCCATTG | -0.0954 E-score
4 | GATGGCGA | 0.0644 E-score
5 | ATTACTGC | 0.11 E-score
6 | CTATAATC | 0.222 E-score
7 | ATGAATTC | 0.0443 E-score
8 | ATTTCTCA | 0.126 E-score
9 | CCGCAAAA | -0.142 E-score
10 | TGACTACA | 0.031 E-score
11 | CCCTAGCG | -0.135 E-score
12 | AGATAGTA | 0.376 E-score
13 | CATTCTAG | 0.202 E-score
14 | CAATGGGC | -0.197 E-score
15 | AAATACAT | 0.359 E-score
16 | AGATATAA | 0.282 E-score
17 | GCTCGACA | -0.145 E-score
18 | CTAATATC | 0.141 E-score
19 | ATGCTACC | 0.00967 E-score
20 | CTAAATAC | 0.287 E-score
21 | GATTACCA | 0.14 E-score
22 | GGTAGAAC | 0.4 E-score
23 | CTACTAGA | 0.293 E-score
24 | GTAATGTA | 0.339 E-score
25 | ACAATGGA | -0.0232 E-score

Row | Sequence | binding signal
26 | GAAATCTA | 0.383 E-score
27 | AGAGTACT | 0.169 E-score
28 | AATTACCA | 0.33 E-score
29 | GGAAGTCA | -0.092 E-score
30 | TAGCTACA | 0.353 E-score
31 | AGTTTGTC | 0.0866 E-score
32 | AAGATTGC | -0.0164 E-score
33 | GTTAACTA | 0.376 E-score
34 | AATGTAGC | 0.144 E-score
35 | AACGAGAG | -0.0985 E-score
36 | GTTAGTAA | 0.163 E-score
37 | CGAATGAG | -0.0259 E-score
38 | GCTAGGCA | -0.0675 E-score
39 | ACTATTGC | 0.313 E-score
40 | GCCCACAA | -0.0476 E-score
41 | ATTAATTC | 0.147 E-score
42 | CATTCATA | 0.181 E-score
43 | AATATAAA | 0.361 E-score
44 | GTCTATTA | 0.0713 E-score
45 | GAAGTACA | 0.237 E-score
46 | AGTGGAAT | -0.0459 E-score
47 | GGAAAAAA | -0.0552 E-score
48 | ATACAAAT | 0.337 E-score
49 | ACATAGAC | 0.0775 E-score
50 | CGTGGTCA | -0.0431 E-score

Row | Sequence | binding signal
51 | ATGTCCAC | -0.0386 E-score
52 | AACTACAT | 0.364 E-score
53 | CGTACTAG | 0.0424 E-score
54 | ATTTTACG | 0.268 E-score
55 | CTATAAGA | 0.156 E-score
56 | TAAATCGA | 0.0722 E-score
57 | GCGTAGAC | -0.111 E-score
58 | ATCTATAA | 0.355 E-score
59 | GAGTACAA | 0.136 E-score
60 | CATAGTTC | 0.168 E-score
61 | GCACTATA | 0.0612 E-score
62 | GATAAGTA | 0.238 E-score
63 | ATAGTTTG | 0.366 E-score
64 | AAGTGGTA | 0.385 E-score
65 | ACGGTAGA | 0.318 E-score
66 | CTATAAAA | 0.229 E-score
67 | CGAAAGAC | -0.0876 E-score
68 | AAGCTACC | 0.362 E-score
69 | ACGTATAC | 0.137 E-score
70 | ATAGTACG | 0.248 E-score
71 | TACTGTAA | 0.323 E-score
72 | TGCGGCAA | 0.0751 E-score
73 | GAACATAA | 0.144 E-score
74 | GCATCCGC | -0.147 E-score
75 | TACTACGA | 0.291 E-score

Row | Sequence | binding signal
76 | ATACTATA | 0.365 E-score
77 | CGTAGTAA | 0.205 E-score
78 | AATATATA | 0.462 E-score
79 | AACTAGAT | 0.388 E-score
80 | AACCTAGA | 0.13 E-score
81 | ATTTTACC | 0.322 E-score
82 | ACTACATG | 0.307 E-score
83 | ACGGTCCT | -0.132 E-score
84 | AGTTTCTC | 0.244 E-score
85 | ATATTATA | 0.379 E-score
86 | CTAAGTAG | 0.275 E-score
87 | AATGTAAG | 0.112 E-score
88 | AACCTATA | 0.183 E-score
89 | CATATGAA | -0.0194 E-score
90 | AGTAATTG | 0.31 E-score
91 | TACCTATA | 0.375 E-score
92 | CTGCCTTC | -0.104 E-score
93 | GCTAGGTA | 0.145 E-score
94 | AACGGGCT | -0.138 E-score
95 | GAGTAATA | 0.182 E-score
96 | TAGTCACA | 0.123 E-score
97 | GTCGGTTA | 0.00256 E-score
98 | CTAGATAA | 0.3 E-score
99 | ATAGTTAA | 0.327 E-score
100 | ACTAAAAA | 0.26 E-score

Row | Sequence | binding signal
101 | GTAATTGA | 0.0917 E-score
102 | AGTTAAAT | 0.335 E-score
103 | ATGACCCA | -0.129 E-score
104 | AATTAGTG | 0.28 E-score
105 | CATGGAAA | 0.0212 E-score
106 | GATAAGAC | 0.14 E-score
107 | CGTTATCC | -0.0591 E-score
108 | AATCTATC | 0.421 E-score
109 | GAAAAATA | 0.273 E-score
110 | CGAAACTC | 0.0357 E-score
111 | AAACTATG | 0.229 E-score
112 | AATACATA | 0.308 E-score
113 | GATATAAC | 0.297 E-score
114 | GAAGTATA | 0.164 E-score
115 | AGTAGATA | 0.456 E-score
116 | CTTCATTA | 0.0438 E-score
117 | CATTTACG | 0.0408 E-score
118 | ATAGATTC | 0.34 E-score
119 | TTACGTAA | 0.261 E-score
120 | AAGTACTT | 0.325 E-score
121 | CACATGTC | -0.0475 E-score
122 | ACGGCAAT | 0.0959 E-score
123 | GTAAACGA | -0.119 E-score
124 | GAGTTTAA | 0.0511 E-score
125 | ACTCATCG | 0.0111 E-score

Row | Sequence | binding signal
126 | CAACCTAC | 0.263 E-score
127 | CTTGACGA | -0.14 E-score
128 | AGATATCA | 0.0773 E-score
129 | ATATTATC | 0.245 E-score
130 | ACTCACTG | 0.00942 E-score
131 | AATGTAAA | 0.329 E-score
132 | AGTACTAG | 0.334 E-score
133 | CAACCATC | -0.0304 E-score
134 | CACTAACG | -0.157 E-score
135 | AATGGCGG | -0.112 E-score
136 | ATTTCTAG | 0.366 E-score
137 | ACGGACCA | -0.109 E-score
138 | GACTAGAA | 0.206 E-score
139 | TGCGACAA | -0.0569 E-score
140 | CACTATTA | 0.202 E-score
141 | AAAAAATG | -0.032 E-score
142 | CAACAGTA | 0.315 E-score
143 | CTGGAACC | -0.0259 E-score
144 | ATTGGTAC | 0.278 E-score
145 | AACTAATC | 0.129 E-score
146 | CATCGGAC | 0.0521 E-score
147 | GGAATGGA | -0.114 E-score
148 | AAATCTAT | 0.4 E-score
149 | CGTTGGAG | -0.19 E-score
150 | CCTAGTTA | 0.168 E-score

Row | Sequence | binding signal
151 | ACCAACTA | 0.161 E-score
152 | ACCCGCAA | -0.0817 E-score
153 | AAAGGTAG | 0.316 E-score
154 | GCTAGAAA | 0.314 E-score
155 | AAGGAGCG | -0.2 E-score
156 | CGTAACTA | 0.314 E-score
157 | GTAGATAC | 0.381 E-score
158 | ATACCTAT | 0.323 E-score
159 | AAACTGTT | -0.043 E-score
160 | ATAATTAT | 0.137 E-score
161 | GCGCCGGA | -0.0972 E-score
162 | ATGTAAAA | 0.351 E-score
163 | AATTGTTA | 0.234 E-score
164 | AGTGGTAG | 0.378 E-score
165 | CCTTAGAC | -0.116 E-score
166 | GTGGCAAA | 0.0701 E-score
167 | AGCTACAA | 0.209 E-score
168 | ATATAGTG | 0.253 E-score
169 | CACGTAGA | -0.0653 E-score
170 | CACCTAAA | 0.0109 E-score
171 | AAGAGTAG | 0.212 E-score
172 | CGGTAGAG | -0.0194 E-score
173 | GACTAGTA | 0.368 E-score
174 | GTTGAAAA | -0.013 E-score
175 | AACTTATA | 0.345 E-score
